Reference: PMC5540273 (PLoS ONE, 2017)

Columns and labels:
Conditions in all cases: concentration: 1 μM, replicates: in singlicate; n = 1
[1] = tested on: CHEK1
[2] = tested on: CHEK2
[3] = tested on: CIT
[4] = tested on: CLK1
[5] = tested on: CLK2
[6] = tested on: CLK3
[7] = tested on: CLK4
[8] = tested on: CSF1R-autoinhibited
[9] = tested on: CSF1R
[10] = tested on: CSK
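Further: KINOMEscan kinase panel screen.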

SMILES	%Inh [1] [%]	%Inh [2] [%]	%Inh [3] [%]	%Inh [4] [%]	%Inh [5] [%]	%Inh [6] [%]	%Inh [7] [%]	%Inh [8] [%]	%Inh [9] [%]	%Inh [10] [%]
CN(C(=O)c1ccc(-c2cc(-c3c[nH]nc3-c3ccccn3)ccn2)cc1)C1CCOCC1 [GW810083]	0	12	5	23	0	0	0	31	20	0
N#Cc1c(N2CCOCC2)sc(-c2ccn[nH]2)c1-c1ccc(Cl)cc1	15	15	24	6	0	16	0	8	34	17
C[C@@H](Oc1cc(-n2cnc3ccc(NC(=O)NC(C)(C)C)cc32)sc1C(N)=O)c1ccccc1Cl [GSK346294]	10	19	0	18	7	22	40	15	6	1
COC(=O)Nc1nc2cc(Oc3ccc(NC(=O)Nc4cc(F)ccc4F)cc3)ccc2[nH]1.Cl [GW701424]	0	21	99	29	0	14	40	50	99.7	0
Cc1c2ccc(N(C)c3ccnc(Nc4cccc(S(N)(=O)=O)c4)n3)cc2nn1Cc1ccccc1.Cl.Cl [GW787226]	0	8	6	0	12	0	0	64	100	9
